From PubChem BioAssay
Compounds with a hit are over-represented: about 13% of the library has one in this group of screens.
Pf growth 96h = Primary qHTS for delayed death inhibitors of the malarial parasite plastid, 96 hour incubation; P. falciparum luciferase reporter growth, 96 h; Potency, µM (series often up to 28.7 µM), actives largely listed as inhibitors; hit rate 6.9% among 320,000
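Compounds incubated with erythrocytes infected by luciferase-expressing P. falciparum (2% hematocrit, 0.05% parasitemia final) for 96 hours, 37 C in 5% CO2. Growth inhibition scored as decreased luciferase luminescence.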
HCV inh = qHTS Assay for Inhibitors of Hepatitis C Virus (HCV); Huh7.5.1 HCVcc-Cre infection, luciferase reporter, 44 h; Potency, µM (top dose mostly 41.8 µM), usual class: inhibitors; hit rate 3.4% among 340,000; AID 651820, 2012
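Infectious HCVcc-Cre (~0.5 moi) was added to cells just after compound, with cells seeded 4 h earlier at 1,000 per well. Luciferase activity after 44 h culture reported infection; substrate was incubated 15 min at room temperature before reading.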
HCMV antiviral = qHTS Assay for inhibitors of the human cytomegalovirus (HCMV); HFF cells, HCMV-luciferase reporter, 72 h; active compounds read low; activity change, negative = inhibition, % at 57.5 µM; hit rate 4.5% among 410,000; AID 1259415, 2018; in the data active = activity change below about -60%; inconclusive = no clear call, values can overlap the other calls; inactive = above about -39%
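Luciferase read-out from HCMV-luciferase-infected HFFs (MOI 1 PFU/cell) 72 h post infection at 37C; compounds added after 16 h cell attachment; activity normalized between buffer-only basal and Salinomycin (10uM) inhibitor controls.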
Pf growth 48h = Primary qHTS for delayed death inhibitors of the malarial parasite plastid, 48 hour incubation. Potency, µM (highest dose often 28.7 µM), most hits filed as inhibitors. P. falciparum luciferase growth in erythrocytes, 48 h. hit rate 5.9% among 310,000. AID 504832, 2011
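In quantitative HTS format, infected erythrocytes bearing luciferase-reporter parasites were treated for a single generation at 37 C. Luminescence after adding detection reagent served as the growth measure.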
Large screens that a line does not name were inactive; ! = repeats disagree. Unless noted, calls follow the shape of the dose curve; as a rule, active = well fitted inhibition curve with a large enough effect; inconclusive = small, poorly fitted or top-dose-only effect, or another doubt; inactive = no such curve, though single readings can be large or run the other way.

Cc1nn(S(=O)(=O)c2ccc(C(C)C)cc2)c(C)c1S(=O)(=O)N1CCCCCC1	none (no result: Pf growth 96h, HCV inh, Pf growth 48h)
Cc1nc(CSc2nnc(Nc3cccc(C)c3C)s2)cs1	Pf growth 96h 7.38µM, HCV inh inconclusive, HCMV antiviral inconclusive, Pf growth 48h inconclusive
O=C(O)c1cc(Nc2nc(N3CCOCC3)nc(N3CCOCC3)n2)ccc1Cl	none
CN1C[C@@H]2C(c3ccc(Cl)nc3)C3(c4ccccc4)CC2(C3)[C@H]1c1ccccc1 (stereo partly specified)	Pf growth 96h 13.1µM, Pf growth 48h 9.28µM
CCCNC(=O)C1CCC(Cn2c(=O)c3sccc3n(CC(=O)N(CC)CC)c2=O)CC1 (stereo unspecified)	none (no result: Pf growth 96h, HCV inh, Pf growth 48h)
O=C(CCN1C(=O)/C(=C/c2ccccc2)SC1=S)NC1CCS(=O)(=O)C1 (stereo unspecified)	Pf growth 96h 13.1µM, HCMV antiviral inconclusive, Pf growth 48h inconclusive
COc1cccc(-c2nc(-c3ccc(NC(=O)c4cccnc4)cc3)no2)c1	Pf growth 96h 12µM, Pf growth 48h inconclusive
N/C(=N\OC(=O)N1CCOCC1)c1ccc(Br)cc1	HCV inh inconclusive, HCMV antiviral -76, Pf growth 48h inconclusive
COc1cc([N+](=O)[O-])cc(/C=C2/SC(=S)N(Cc3ccccc3)C2=O)c1O	HCMV antiviral -87.6, Pf growth 48h 10.4µM
O=C(N/N=C/c1cc(Br)ccc1O)Nc1ccccc1	Pf growth 96h 8.3µM, HCMV antiviral inconclusive, Pf growth 48h inconclusive
Cc1ccc(C(C(=O)NCc2ccccc2)N(Cc2cccs2)C(=O)c2ccc3c(c2)OCCO3)cc1 (stereo unspecified)	Pf growth 96h inconclusive, HCV inh inconclusive, HCMV antiviral -68.9, Pf growth 48h inconclusive
COc1ccc(C(C(=O)Nc2ccc(F)cc2)N2CCN(c3cccc(C(F)(F)F)n3)CC2)cc1 (stereo unspecified)	none (no result: Pf growth 96h, HCV inh, Pf growth 48h)
CN1CCN(c2ccc([N+](=O)[O-])cc2C(=O)N2CCOCC2)CC1	none
N#CC(=C(O)COC(=O)Cc1c[nH]c2ccccc12)c1nc2ccccc2[nH]1	none (no result: Pf growth 96h, Pf growth 48h)
O=C(Nc1cccc(Cl)c1)Nc1nnc(-c2ccncc2)s1	Pf growth 96h 5.2µM, HCV inh inconclusive, HCMV antiviral -98, Pf growth 48h 12µM
COC(=O)CN(c1ccccc1)S(=O)(=O)c1ccccc1	none (no result: Pf growth 48h)
O=C(CNS(=O)(=O)c1ccccc1F)OCC(=O)c1c[nH]c2ccccc12	none
CCCCC(=O)Nc1ccc2c(c1)oc1ccccc12	HCV inh inconclusive
CCCC(=O)OC/C(O)=C(\C#N)c1nc2ccccc2[nH]1	Pf growth 96h inconclusive, HCMV antiviral -73.2
COc1ccc(OC)c(-c2csc(NC(=O)c3ccc(OCC4CCCO4)cc3)n2)c1 (stereo unspecified)	Pf growth 96h 12µM, Pf growth 48h inconclusive
Cc1cccc(Nc2nnc(SCC(=O)Nc3ccccc3[N+](=O)[O-])s2)c1C	Pf growth 96h inconclusive, HCV inh inconclusive, Pf growth 48h inconclusive
COc1ccc(OC)c(CN2C(=O)CCC2(C)c2nnnn2-c2c(C)cccc2C)c1 (stereo unspecified)	none (no result: Pf growth 96h, HCV inh, Pf growth 48h)
CCOc1ccc(C(=O)Nc2ccc(C(=O)N3CCOCC3)cc2)c(OCC)c1	HCV inh 14µM
COc1ccccc1CNC(=O)COc1ccc(S(=O)(=O)N2CCCC2)cc1	Pf growth 48h 13µM
Cc1ccc(CNC(=O)Cn2ccn(-c3ccc(F)c(F)c3)c(=O)c2=O)cc1	none (no result: Pf growth 96h, HCV inh, Pf growth 48h)
CCc1nnc2c3ccccc3nc(Nc3cc(C)cc(C)c3)n12	none (no result: Pf growth 96h, HCV inh, Pf growth 48h)
O=S(=O)(c1ccccc1F)N1CCN(c2nc(-c3cccnc3)nc3ccccc23)CC1	Pf growth 96h inconclusive, HCV inh inconclusive, Pf growth 48h 12µM
C=CCN1C=C(C(=O)OCC)C(=O)CC1	none (no result: Pf growth 96h, HCV inh, Pf growth 48h)
Cc1ccc(NC(=O)/C=C/c2cccc(C(F)(F)F)c2)cc1	HCV inh inconclusive, HCMV antiviral inconclusive
COCC(=O)OC/C(O)=C(\C#N)c1nc2ccccc2[nH]1	Pf growth 96h inconclusive, HCMV antiviral -99.2
CCc1cccc(C)c1NC(=O)COCc1cc(-c2ccc3c(c2)OCO3)on1	none (no result: Pf growth 96h, HCV inh, Pf growth 48h)
Cc1noc(C)c1COC(=O)CCCc1nc2ccccc2s1	Pf growth 96h 5.2µM
CCOC(=O)CC(=O)c1sc2c(c1N)c(=O)[nH]c(=O)n2-c1ccc(OC)cc1	Pf growth 96h 5.2µM, Pf growth 48h inconclusive
CCOc1ccccc1C(=O)Nc1nnc(CC)s1	Pf growth 96h inconclusive, HCV inh 11µM
CCOc1ccccc1Nc1ncnc2ccccc12	HCV inh 10µM
CC(=O)Nc1ccc(N2CCOCC2)c(Cl)c1	none
COc1ccc(/C=N\NC(=O)c2cc(O)c(O)c(O)c2)cc1COc1ccc(C(=O)OCC(C)C)cc1	Pf growth 96h inconclusive, HCV inh 5.62µM, Pf growth 48h 2.94µM
Cc1cc(C(C)(C)CC(C)(C)C)ccc1OCCOCC[N+](C)(C)Cc1ccccc1	Pf growth 96h 0.47µM, HCV inh 2.8µM, HCMV antiviral -94, Pf growth 48h 1.7µM
CCNc1nc(Oc2ccc(C(=O)OC)cc2)nc(SC)n1	Pf growth 96h inconclusive, HCV inh inconclusive, Pf growth 48h inconclusive
c1cncc(-c2nc(N3CCCCCC3)c3ccccc3n2)c1	HCV inh inconclusive, Pf growth 48h 0.47µM (no result: Pf growth 96h)
Cc1cc(C)c(S(=O)(=O)N2CCC(N3CCN(Cc4ccccc4)C(=O)C3=O)CC2)c(C)c1	none (no result: Pf growth 96h, HCV inh, Pf growth 48h)
CCSc1ncc(Cl)c(C(=O)Nc2ccc(S(=O)(=O)Nc3nccc(C)n3)cc2)n1	none (no result: Pf growth 96h, HCV inh, Pf growth 48h)
O=C(C[n+]1ccccc1)N/N=C/c1cc(Br)ccc1O	Pf growth 96h 4.1µM (no result: Pf growth 48h)
CSc1ccccc1NC(=O)COc1ccc(S(=O)(=O)N2CCCC2)cc1	Pf growth 96h inconclusive, HCV inh inconclusive, Pf growth 48h 13µM
COCCn1nc2ccccc2c1OC	none (no result: Pf growth 96h, HCV inh, Pf growth 48h)
COc1ccc(-c2cnc(N)nc2-c2ccc(OC)cc2)cc1	HCV inh inconclusive
C[C@H](CO)N1C[C@H](C)[C@@H](CN(C)CC2CC2)Oc2c(NC(=O)C3CC3)cccc2C1=O	none (no result: Pf growth 96h, Pf growth 48h)
